Our source for the outcome and AC50 values is PubChem BioAssay (EPA / NIEHS).

Active and inactive are the calls of the source. The calls were made as follows: active = hit-call score of the fitted dose curve at least 0.9, where 1 is the maximum; inactive = score below 0.9.

One may read the AC50 as the midpoint of the concentration-response curve, whichever way the signal moves.

The test can be described thus: ATG_BRE_CIS: Attagene CIS-FACTORIAL HepG2 Assay for human Bone Morphogenetic Protein (BMP) Response Element (BRE) (AID 2282933). The note with it: HepG2 BMP response element reporter, Attagene transcription factor profiling; actives raise or lower the signal. On the procedure:
ATG_CIS is a cell-based, multiplexed-readout assay that uses HepG2, a human liver cell line, with measurements taken at 24 hours after chemical dosing in a 24-well plate.ATG_BRE_CIS is one of 52 assay component(s) measured or calculated from the ATG_CIS assay. It is designed to make measurements of mRNA induction, a form of inducible reporter, as detected with fluorescence intensity signals by Reverse transcription polymerase chain reaction (RT-PCR) and Capillary electrophoresis technology.Data from the assay component ATG_BRE_CIS was analyzed into 1 assay endpoint. This assay endpoint, ATG_BRE_CIS, was analyzed with bidirectional fitting relative to DMSO as the negative control and baseline of activity. Using a type of inducible reporter, measures of mRNA for gain or loss-of-signal activity can be used to understand the reporter gene at the transcription factor-level as they relate to the gene SMAD1. Furthermore, this assay endpoint can be referred to as a primary readout, because this assay has produced multiple assay endpoints where this one serves a reporter gene function. To generalize the intended target to other relatable targets, this assay endpoint is annotated to the dna binding intended target family, where the subfamily is Smad protein.
Human liver HepG2 cells are transiently transfected with multiple reporter transcription units (MRTUs) in 6-well plates using FuGene 6 reagent (Roche; 3 ml FuGene/1 mg DNA). The MRTU constructs are regulated by a cis-regulating element (promoter). […] A major difference between the CIS and TRANS system is that in CIS activities of endogenous TFs are measured, whereas the TRANS assay evaluates changes in activities of exogenous, chimeric NR-Gal4 proteins. […] At the end of 24 hour incubation, total RNA was isolated using TriZol reagent (Invitrogen). The isolated RNA is then reverse-transcribed using oligo(dT) primer and Mo-MLV reverse transcriptase (Invitrogen) with DNAse I (Ambion) treatment for 30 min. The one-tenth of the produced cDNA was amplified by PCR using Taq DNA polymerase (Invitrogen) and two reporter sequence-specific primers. The PCR products were fluorescently labeled by primer extension with 6-arboxyfluorescein (6-FAM) 5'-labeled reporter sequence-specific primer (2 min at 95 C, 20 s at 68 C and 10 min at 72 C) and these products were digested with 5U of HpaI (New England Biolabs) for 2h at 37 C. The fragments were purified using Qiaquick PCR columns (Qiagen), analyzed on an ABI 3130xL genetic analyzer (Applied Biosystems) with peak positions identified by using a set of X-rhodamine (ROX)-labeled MapMarker1000 molecular weight standards (BioVentures). The raw capillary electrophoresis data was processed using Attagraph software (Attagene).
As to `C[Si]1(C)O[Si](C)(C)O[Si](C)(C)O[Si](C)(C)O[Si](C)(C)O1`, the result was inactive.
The same measure, in the same setting: the result for `CC(=O)OCCc1ccccc1` reads “inactive”; that for `CC(C)(O)Cc1ccccc1`, “inactive”; that for `COC(=O)c1ccccc1C`, “inactive”.
As to `CC1CCC(C(C)(C)S)C(=O)C1` (stereo not given), the call was inactive.
Same read-out and setting: the entry for `CC1=CCC2CC1C2(C)C` (stereo not given) is “inactive”; for `O=S(=O)(O)c1ccc(N=Nc2c(O)ccc3ccccc23)cc1` it is “inactive”; for `CCCCC(CC)COC(=O)/C=C/c1ccc(OC)cc1` (stereo not given) it is “inactive”.
On the same count and under the same terms, the result for `C=CCCCCCCCCC=O` reads “inactive”; that for `Cc1cccc(C(C)(C)C)c1O`, “inactive”; that for `CC(C)c1cccc(C(C)C)c1N`, “inactive”.
On the same count and under the same terms, the result for `N#Cc1ccc(C2CCCc3cncn32)cc1` (stereo not given) reads “inactive”; that for `CC(C)(C)N`, “inactive”.
In the case of `CCCCCCCCCCCCC`, the compound was classed as inactive.
Regarding `O=C(O)c1cc(O)c2ccccc2c1O`, the outcome was inactive.
Take `Fc1ccc(Br)cc1`: the outcome was inactive.
Still for that read-out and setting: the entry for `CC(=O)c1ccccc1O` is “inactive”; for `O=C1c2ccccc2C(=O)c2cc(S(=O)(=O)O)ccc21` it is “inactive”; for `CC(CC=O)CC(C)(C)C` (stereo not given) it is “inactive”.
Still for that read-out and setting: the result for `O=C(Cl)c1ccc(C(=O)Cl)cc1` reads “inactive”; that for `CCCCCCCCCCCCc1ccc(O)cc1`, “inactive”; that for `CC1=CP(=O)(c2ccccc2)CC1` (stereo not given), “inactive”.
The same measure, in the same setting: the result for `CC(C)c1cc(C(C)C)cc(C(C)C)c1` reads “inactive”.
In the case of `CC(C)c1ccc(O)c(C(C)C)c1`, the compound was called inactive.
Turning to `Cn1ccnc1`, the compound was called inactive.
The same measure, in the same setting: the entry for `CN(C)Cc1cc(CN(C)C)c(O)c(CN(C)C)c1` is “inactive”; for `CCOC(=O)c1ccccc1C` it is “inactive”.
On to `O=c1c(O)c(-c2ccc(O)cc2O)oc2cc(O)cc(O)c12`, for which the AC50 was 19.3 µM (active).
Consider `CC(=O)c1ccc(S(=O)(=O)NC(=O)NC2CCCCC2)cc1`, for which the call was inactive.
For `CC(C)(C)C1CCC(=O)CC1`, the call was inactive.
Same read-out and setting: the result for `Cc1cc(C)n(CO)n1` reads “inactive”; that for `CCc1cccc(C)c1N`, “inactive”.
As to `O=C(Nc1ccccc1)c1cc(Cl)ccc1O`, the AC50 was 3.15 µM (active).
Turning to `CCCCC(=O)O`, the compound was called inactive.
Still for that read-out and setting: the result for `COCC(=O)O` reads “inactive”; that for `CC(C)OC(=O)c1ccccc1`, “inactive”.
Take `O=C(O)C1CCC(C(=O)O)CC1` (stereo not given): the call was inactive.
As for `Cc1cc(=O)[nH]c(=O)[nH]1`, the result was inactive.
The same measure, in the same setting: the result for `Clc1cccnc1` reads “inactive”; that for `CC(C)c1ccc2ncccc2c1`, “inactive”.
